Where a name gives a salt, the structure may show the parent alone. Unmarked numbers belong to inactive results.
Key:
Settings in all cases: 20 µM
[1] = tested on: Salmonella enterica typhimurium; experiment: growth AUC normalised to DMSO control (fraction of control); higher = less growth inhibition, active = hit call of the paper
In short: (§1)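 Pathogens were passaged twice under anaerobic conditions, then inoculated into pre-reduced mGAM plates at a starting OD578 of 0.01, with compound at 20 μM and 1% DMSO, and sealed with breathable membranes. For Haemophilus parainfluenzae, the medium was supplemented with hemin and NAD. OD578 was read every hour for 24 h in three biological replicates. Growth-curve AUC was calculated by the trapezoidal rule up to the exponential-to-stationary transition and normalised to DMSO controls on the same plate.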

Shigella flexneri = experiment: as above
In short: as §1

Vibrio cholerae = experiment: as above
In short: as §1

[2] = tested on: Yersinia pseudotuberculosis; experiment: as above
In short: as §1

P. vulgatus RND KO = experiment: growth AUC normalised to DMSO control (median) (fraction of control); higher = less growth inhibition, active = hit call of the paper
In short: (§2)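 Area under the growth curve, calculated by the trapezoidal rule up to entry into stationary phase, was normalised to vehicle wells on the same plate. Strains had been passaged twice overnight without oxygen and then grown in mGAM in 96-well plates from OD578 0.01, each with an approved-drug library compound at 20 μM in 1% DMSO. OD578 was read hourly over 24 h in an anaerobic incubator, and the median of three biological replicates is given.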

P. vulgatus WT = experiment: as above
In short: as §2

[3] = tested on: S. enterica typhimurium WT; experiment: as above
In short: as §2

[4] = tested on: S. enterica typhimurium tolC KO; experiment: as above
In short: as §2
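Throughout, for growth AUC normalised to DMSO control (median): active when median AUC fell below 0.1.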

Row | Structure (SMILES) | growth AUC normalised to DMSO control [1] | growth AUC normalised to DMSO control (Shigella flexneri) | growth AUC normalised to DMSO control (Vibrio cholerae) | growth AUC normalised to DMSO control [2] | growth AUC normalised to DMSO control (P. vulgatus RND KO) | growth AUC normalised to DMSO control (P. vulgatus WT) | growth AUC normalised to DMSO control [3] | growth AUC normalised to DMSO control [4]
1 | C=CCN1CCCC1CNC(=O)c1cc2nn[nH]c2cc1OC (stereo not drawn) [Alizapride hydrochloride] | 1 | 1 | 1.01 | 0.996 | 0.998 | 1 | 1.02 | 1
2 | CCOc1ccc2ccccc2c1C(=O)N[C@@H]1C(=O)N2[C@@H]1SC(C)(C)[C@@H]2C(=O)O [Nafcillin sodium salt monohydrate] | 0.981 | 0.973 | 0.96 | 0.967 |  |  | 1 | 
3 | O=C(O)[C@H]1/C(=C/CO)O[C@@H]2CC(=O)N21 [Clavulanate potassium salt] | 1.01 | 1.03 | 1.08 | 1.03 |  | 1.12 | 0.995 | 0.999
4 | Cc1ncc(C[n+]2csc(CCO)c2C)c(N)n1 [Thiamine hydrochloride] |  | 0.961 | 0.967 | 0.999 | 0.978 | 0.981 | 0.998 | 0.996
5 | O=C(O)c1cc(/N=N/c2ccc(S(=O)(=O)Nc3ccccn3)cc2)ccc1O [Sulfasalazine] |  | 1.01 | 1.01 | 0.99 | 1 | 1.02 | 1.01 | 1.01
6 | CCCCCCC[N+](CC)(CC)CCCCc1ccc(Cl)cc1 [Clofilium tosylate] | 1 | 0.99 | 1.02 | 1.02 | 0.973 | 0.859 | 1.01 | 0.541
7 | NC(CO)C(=O)NNCc1ccc(O)c(O)c1O (stereo not drawn) [Benserazide hydrochloride] | 1 | 1 | 1.01 | 0.942 | 0.969 | 0.973 | 0.982 | 1
8 | CCOC(=O)OC(C)OC(=O)[C@@H]1N2C(=O)[C@@H](NC(=O)[C@H](N)c3ccccc3)[C@H]2SC1(C)C (stereo partly drawn) [Bacampicillin hydrochloride] | 0.00881 (active) | 0.0323 (active) | 1 | 0.277 (active) |  |  | 0.154 | 0.0179 (active)
9 | Cc1onc(-c2ccccc2Cl)c1C(=O)N[C@@H]1C(=O)N2[C@@H]1SC(C)(C)[C@@H]2C(=O)O [Cloxacillin sodium salt] | 1.01 | 1 | 0.99 | 1.01 |  |  | 0.994 | 0.0356 (active)
10 | CN(Cc1cnc2nc(N)nc(N)c2n1)c1ccc(C(=O)N[C@@H](CCC(=O)O)C(=O)O)cc1 [Amethopterin] | 0.983 | 0.948 | 0.912 | 0.982 |  | 0.916 | 0.997 | 0.7
11 | CCCCc1cc2ccccc2c(OCCN(C)C)n1 [Dimethisoquin hydrochloride] | 1 | 1.03 | 0.866 (active) | 1.02 | 1 | 1.02 | 0.997 | 0.918
12 | CCCNCC(O)COc1ccccc1C(=O)CCc1ccccc1 (stereo not drawn) [Propafenone hydrochloride] | 1 | 0.994 | 0.979 | 0.99 | 1.03 | 1.05 | 0.988 | 0.948
13 | C[C@]1(Cn2ccnn2)[C@H](C(=O)O)N2C(=O)C[C@H]2S1(=O)=O [Tazobactam] | 0.986 | 0.976 | 0.972 | 0.99 |  | 0.57 | 0.99 | 1
14 | CN/C(=N\CCSCc1nc[nH]c1C)NC#N [Cimetidine] |  | 0.992 | 1 | 1 | 0.995 | 1.02 | 1 | 0.996
15 | CNC(C)CCC=C(C)C (stereo not drawn) [Isometheptene mucate] | 0.988 | 0.995 | 1.01 | 1 | 1.01 | 1.02 | 1.01 | 1
16 | CC1(C)S[C@@H]2[C@H](NC(=O)[C@H](N)c3ccccc3)C(=O)N2[C@H]1C(=O)O [Ampicillin trihydrate] | 0.00858 (active) | 0.0549 (active) | 0.254 (active) | 0.0564 (active) |  | 0.0887 (active) | 0.0624 (active) | 0.0201 (active)

Row | Structure (SMILES) | growth AUC normalised to DMSO control [1] | growth AUC normalised to DMSO control (Shigella flexneri) | growth AUC normalised to DMSO control (Vibrio cholerae) | growth AUC normalised to DMSO control [2] | growth AUC normalised to DMSO control (P. vulgatus RND KO) | growth AUC normalised to DMSO control (P. vulgatus WT) | growth AUC normalised to DMSO control [3] | growth AUC normalised to DMSO control [4]
17 | CC(C)NC[C@@H](O)COc1cccc2ccccc12 [(R) Propranolol hydrochloride] |  | 1.02 | 1.02 | 0.999 | 0.978 | 0.988 | 0.984 | 0.983
18 | Nc1nc2ccc(OC(F)(F)F)cc2s1 [Riluzole hydrochloride] | 1.01 | 0.993 | 0.937 | 0.984 | 0.999 |  | 0.979 | 0.976
19 | CCC(=O)OCC(=O)[C@@]1(OC(=O)CC)[C@@H](C)C[C@H]2[C@@H]3CCC4=CC(=O)C=C[C@]4(C)[C@@]3(Cl)[C@@H](O)C[C@@]21C [Beclomethasone dipropionate] | 0.99 | 0.956 | 0.965 | 1.01 |  | 0.972 | 1.01 | 0.975
20 | Cn1c(=O)c2c(ncn2C)n(C)c1=O [Caffeine] |  | 1.04 | 1.03 | 1.01 | 1.02 | 1.02 | 0.993 | 0.999
21 | COc1ccc(C(Cl)=C(c2ccc(OC)cc2)c2ccc(OC)cc2)cc1 [Chlorotrianisene] | 0.994 | 0.944 | 0.983 | 1.01 | 0.96 | 0.928 | 0.978 | 0.993
22 | Cc1cc(N)c2ccccc2[n+]1CCCCCCCCCC[n+]1c(C)cc(N)c2ccccc21 [Dequalinium dichloride] | 0.989 | 0.939 | 0.96 | 0.932 (active) | 0.0354 (active) | 0.0484 (active) |  | 0.503
23 | CN1CCN(c2c(F)cc3c(=O)c(C(=O)O)cn(CCF)c3c2F)CC1 [Fleroxacin] |  | 0.0225 (active) | 0.0321 (active) | 0.0196 (active) | 0.727 | 0.585 | 0.00801 (active) | 0.00549 (active)
24 | CC1CCc2c(N3CCC(O)CC3)c(F)cc3c(=O)c(C(=O)O)cn1c23 (stereo not drawn) [Nadifloxacin] | 0.00794 (active) | 0.0399 (active) | 0.0237 (active) | 0.0176 (active) | 0.0102 (active) | 0.00997 (active) | 0.0247 (active) | 0.00372 (active)
25 | COc1ccc2c(c1)c(CC(=O)O)c(C)n2C(=O)c1ccc(Cl)cc1 [Indomethacin] |  | 0.966 | 0.448 (active) | 1 | 0.967 | 1.01 | 1.01 | 0.974
26 | C[C@@H](O)[C@H]1C(=O)N2C(C(=O)O)=C(SCCNC=N)C[C@H]12 [Imipenem] | 1.02 | 0.63 (active) | 1 | 0.967 |  |  | 1 | 0.996
27 | CCN1CCN(C(=O)N[C@@H](C(=O)N[C@@H]2C(=O)N3[C@@H]2SC(C)(C)[C@@H]3C(=O)O)c2ccccc2)C(=O)C1=O [Piperacillin sodium salt] |  | 0.098 (active) | 0.63 (active) | 0.291 (active) | 0.0135 (active) | 0.0163 (active) | 0.734 | 0.00671 (active)
28 | CCOC(=O)C1=C(C)NC(C)=C(C(=O)OCC)C1c1ccccc1/C=C/C(=O)OC(C)(C)C [Lacidipine] | 1.01 | 1 | 1.02 | 1.02 | 1.07 | 1.06 | 1 | 1
29 | CC(=O)[C@H]1CC[C@H]2[C@@H]3CCC4=CC(=O)CC[C@]4(C)[C@H]3CC[C@]12C [Progesterone] |  | 1.01 | 1 | 1 | 0.0182 (active) | 0.612 | 1.02 | 0.918
30 | CCOC(=O)O[C@]1(C(=O)COC(=O)CC)CC[C@H]2[C@@H]3CCC4=CC(=O)C=C[C@]4(C)[C@H]3[C@@H](O)C[C@@]21C [Prednicarbate] | 1.01 | 1.03 |  | 1 | 1 | 1.04 | 0.992 | 0.967
31 | Cc1ccc(/C(=C\CN2CCCC2)c2ccccn2)cc1 [Triprolidine hydrochloride] |  | 0.97 | 0.967 | 0.992 | 1 | 0.99 | 1 | 0.978
32 | CC(C)NC[C@H](O)COc1cccc2ccccc12 [(S)-(-)-Propranolol hydrochloride] |  | 0.997 | 1.01 | 0.996 | 1.04 | 1.06 | 0.989 | 0.986

Source: the supplement of paper PMC12350171
